# The list is not random: actives were taken first. Their share in the collection is about 1.6%.
# KCNQ2 pot: potentiators of rat KCNQ2 potassium channel. CHO-K1 KCNQ2, FluxOR thallium flux fluorescence; hits give high values. B-score at 10 µM. actives 0.54% (n = 310,000);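 active = fluorescence ratio B-score at least 3 SD of library B-scores, with initial fluorescence B-score within 3 of them, cut at about 5.3 in these data; same plate scores as AID 2156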;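 also: B-score of peak minus minimum over baseline fluorescence ratio after K+ and Tl+ stimulus; positive B-score means potentiation of KCNQ2 with more thallium influx and brighter signal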
# KCNQ2 block: rat KCNQ2 potassium channel inhibitors, primary screen, cell-based, CHO-K1, FluxOR thallium flux, B-score; B-score at 10 µM; actives 1.1% (n = 310,000); Potassium voltage-gated channel subfamily KQT member 2 (Rattus norvegicus), O88943; 20 min; hits give low values;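 active = fluorescence ratio B-score at most minus 3 library SDs, with starting brightness B-score within 2 library SDs, cut at about -5.5 in these data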
# An asterisk follows results filed as active; i = inactive; · = not tested or not shown.
SMILES,KCNQ2 pot,KCNQ2 block
COc1cccc(C(=O)NNC(=O)C(=O)Nc2ccc(C)c(Cl)c2)c1,4.94,i
CCN(CC)S(=O)(=O)c1ccc2c(c1)c(=O)c(C(=O)N1CCN(c3ccccn3)CC1)cn2C,0.9,i
CCCCn1c(N)c(N(CC)C(=O)CN2C(=O)NC(C)(c3ccccc3)C2=O)c(=O)[nH]c1=O (stereo not given),2.08,i
Cc1cccc(N2CCN(C(=O)c3cc4c(=O)n(C)c5ccccc5c4n3C)CC2C)c1 (stereo not given),-6.06,-6.06*
Cc1[nH]c2ccc(C(=O)NCCN3CCOCC3)cc2c1C,·,i
Cn1c(SCC(=O)Nc2ccc3c(c2)n(C)c(=O)n3C)nnc1-c1ccncc1,·,i
Cc1ccc(NC(=O)c2ccc(S(=O)(=O)NCc3cccnc3)cc2)c(C)c1,·,i
CC1CN(c2ccc([N+](=O)[O-])c(NCCOc3ccccc3)c2)CC(C)N1 (stereo not given),·,i
CC(=O)N(Cc1ccc(Br)cc1)c1cccc(C)c1C,-6.49,-6.49*
CCOC(=O)c1sc(NC(=O)C2CC(=O)N(c3ccc(OC)cc3)C2)nc1C (stereo not given),·,i
COc1ccc(OC)c(S(=O)(=O)NC2CCSc3ccccc32)c1 (stereo not given),·,i
CCN(CC(=O)NCc1ccc(Cl)cc1)C(=O)Cc1ccc(OC)cc1,1.08,i
Cc1cc(C)c2[nH]c(=O)c(C(c3nnnn3CC3CCCO3)N3CCC(C)CC3)cc2c1 (stereo not given),·,i
COc1ccccc1CNn1c(-c2cccc(C)c2)nc2ccccc2c1=O,-7.58,-7.58*
COc1ccc(OC)c(NC(=S)N2CCC(C(O)(c3ccccc3)c3ccccc3)CC2)c1,5.89*,i
CC(C)c1nnc(NC(=O)c2cccc(NC(=O)C(F)(F)F)c2)s1,-5.93,-5.93*
O=C(O)c1ccc(N=Nc2c(O)[nH]c3ccc(Br)cc23)cc1,2.3,i
CCc1c(C)nc2cc(-c3cc(OC)cc(OC)c3)nn2c1N1CCCC1,0.09,i
Cc1ccc(/C=C/C(=O)c2ccccc2O)cc1,·,i
Cc1ccc(S(=O)(=O)N2CCN(Cc3ccccc3C(F)(F)F)CC2)cc1,-5.98,-5.98*
O=c1c2ccccc2c(C=NC2CCS(=O)(=O)C2)c(O)n1-c1ccccc1 (stereo not given),0.49,i
CCCCc1cc(=O)oc2cc(C)cc(OC(C)C(=O)NC(Cc3c[nH]c4ccc(O)cc34)C(=O)O)c12 (stereo not given),·,i
CC(=O)N1c2ccc(S(=O)(=O)N(C)CC(=O)NC3CCCC3)cc2CC1C (stereo not given),1.52,i
COc1cccc(-n2sc3c(c2=S)-c2cc(OC)ccc2NC3(C)C)c1,·,i
Cc1ccc(N(C)S(=O)(=O)c2cc3c(cc2C)NC(=O)CO3)cc1,·,i
SMILES,KCNQ2 pot,KCNQ2 block
COc1ccc(C)cc1Nc1n[n+](-c2ccccc2)c(-c2ccc(C(=O)O)cc2)s1,0.64,i
Cc1csc(NC(=O)CCCC(=O)c2ccccc2)n1,0.03,i
FC(F)(F)c1ccc(C2[C@H]3CN(Cc4cccnc4)[C@H](c4ccccc4)C34CC2(c2cccnc2)C4)cc1 (stereo not given in full),-7.17,-7.17*
Cc1ccc(S(=O)(=O)NC2c3cccc4cccc(c34)C2Sc2nc(C)cc(C)n2)cc1 (stereo not given),-6.4,-6.4*
Fc1ccccc1Cc1noc(CN2CCN(c3ccc(Cl)cn3)CC2)n1,-5.6,-5.6*
CCCN(S(=O)(=O)c1ccccc1F)S(=O)(=O)c1ccccc1Br,·,i
C/C(=C\C(=O)c1ccccc1)NNc1nc2ccccc2s1,-5.71,-5.71*
O=C(COc1ccc(F)cc1)c1ccc2c(c1)CCCC2,·,i
CC1CCCN(c2ccc(C(=O)OCC(=O)N3c4ccccc4Sc4ccccc43)cc2[N+](=O)[O-])C1 (stereo not given),·,i
CCOC(=O)c1nn(C23CC4CC(CC(C4)C2)C3)c2c1C(=O)N(c1ccc(C)cc1)C2=O,-6.85,-6.85*
CCOc1ccc2ccccc2c1CNc1nnnn1C,-6.01,-6.01*
C=Cc1ccc(Cn2nc(-c3ccc(C)cc3)ccc2=O)cc1,·,i
O=C(COC(=O)Cc1c[nH]c2ccccc12)Nc1ccccc1,·,i
N#Cc1cnc2nc(SCc3ccccc3)nn2c1,·,i
O=C(CCl)NC(Cc1c[nH]c2ccc(OCc3ccccc3)cc12)C(=O)O (stereo not given),1.77,i
COc1cc([N+](=O)[O-])ccc1NC(=O)CSc1nnc(C)c(C)n1,·,i
CCCCn1c(=N)n(CC(O)COc2ccc(C)cc2)c2ccccc21 (stereo not given),·,i
c1ccc(-c2nc(N3CCCCC3)nc3ccccc23)cc1,·,i
COc1ccccc1CN(C)C(=O)C(c1ccccc1)c1ccccc1,-5.63,-5.63*
CCCCOc1ccc(C(=O)N/C(=C\c2cccc([N+](=O)[O-])c2)C(=O)OCCC)cc1,·,i
Cc1cc(C)n(CC(O)COc2ccccc2C(=O)Nc2ccccc2)n1 (stereo not given),-6.64,-6.64*
CCN(CC)S(=O)(=O)c1ccc(N2CCOCC2)c(NC(=O)c2ccccc2)c1,·,i
COc1ccc(C(C)C)cc1S(=O)(=O)N1CCC(C(=O)N2CCN(C)CC2)CC1,·,i
Cc1cc(OCc2cc(C(=O)NCCN3CCCCC3CO)no2)cc(C)c1Cl (stereo not given),-7.87,-7.87*
Cc1ccc(/C=C/C(=O)c2ccc(C)cc2)cc1,·,i
SMILES,KCNQ2 pot,KCNQ2 block
COc1ccc(/C=C(\NC(=O)c2ccc([N+](=O)[O-])cc2)C(=O)NCCCn2ccnc2)cc1,·,i
COc1ccc(Cl)cc1NC(=S)NCCc1ccc(S(N)(=O)=O)cc1,·,i
O=C(c1ccc(Cl)c(Cl)c1)N1CCC(=O)N(C(COCc2cccc(Cl)c2)Cc2ccccc2)CC1 (stereo not given),-6.19,-6.19*
COc1ccccc1/C=C/C(=O)NC(=S)NCC1CCCO1 (stereo not given),-7.08,-7.08*
CCOC(=O)c1c(O)c(Cl)c(C)[nH]c1=O,0.57,i
O=C(O)C1CC=C(Cl)CC1C(=O)NC1CCCCC1 (stereo not given),0.09,i
Cc1ccc(CNC(=O)CSc2nc(=O)n3cccc(C)c3n2)cc1,·,i
Cc1nn(Cc2noc(C(=O)NC3CCC(C)CC3)n2)c(C)c1Br (stereo not given),1.66,i
CC(=O)N(C1=C(Cl)C(=O)c2ccccc2C1=O)C1CCCCC1,-5.65,-5.65*
O=C(CN1CCN(c2ccccn2)CC1)Nc1cccc(Cl)c1Cl,-7.24,-7.24*
C=CCOc1c(Br)cc(CNc2ccc(NC(=O)C(C)C)c(OC)c2)cc1OCC,6.61*,i
C=CCOc1ccccc1CNCCc1ccc(S(N)(=O)=O)cc1,·,i
CNC(=O)COc1coc(CN2CCN(C(=O)c3ccco3)CC2)cc1=O,·,i
COc1ccccc1/C=C(/CC(=O)NCc1ccc(F)cc1)c1nc2ccccc2s1,-6.76,-6.76*

# Screens from PubChem BioAssay.
